The text below walks through data of PubChem BioAssay (NCI).

About 83,000 compounds went through this panel and 20% of them were active in at least one assay; those are over-represented in the sample as a whole.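 Step 1: grow cells in 96-well plates. Step 2: add test compound at a single concentration. Step 3: incubate 48 h. Step 4: record percent growth.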 A number with no mark means an inactive call. Active and inactive are the calls of the source.

For the test, the system named is CAKI-1 renal. Kind of test: NCI-60 one-dose screen, 48 h (100 = growth as untreated, 0 = no growth, -100 = all killed). Conditions: 10 µM unless noted. As for the experimental part: Growth inhibition of the CAKI-1 human tumor cell line is measured as a screen for anti-cancer activity. Cells are grown in 96 well plates and exposed to the test compound for 48 hours. Compounds are tested at a single concentration, which is 10^-5 M for most compounds. The reported endpoint is percent growth (GI% or GIPRCNT), where numbers from 0 - 100% represent growth inhibition, and numbers from -100% - 0 represent cell death. For example, a value of 40 represents 60% growth inhibition. A value of 0 means no net growth occurred over the course of the experiment. A value of -40 indicates 40% of cells at the beginning of the experiment died by the end of the experiment. A value of -100 means all cells are dead at the end of the experiment.
NCI-60 Human Tumor Cell Lines Screen was performed using the standard one-dose NCI protocol, which is described in more detail at https://dtp.cancer.gov/discovery_development/nci-60/default.htm.
Compounds with GIPRCNT values below 10 were considered active. Activity score was based on GIPRCNT using the following formula: […]
Score is 0 for GIPRCNT values of 100 or above, 50 for GIPRCNT values of 0, and 100 for GIPRCNT values of -100.
As to `COc1ccc(C(=O)/C=C/c2cn(-c3ccccc3)nc2-c2cccc(Nc3ccnc4cc(Cl)ccc34)c2)cc1`, the growth is 94.3%.
With `CC1(C)C2CCC(O)(C(=O)O)C1C2` (stereo not given) the figure was 94%.
In the case of `CCCCOc1ncnc2nc[nH]c12`, the growth was 106%.
With `Cc1ccc2cc3c(NC(=O)c4cccnc4)nn(C)c3nc2c1` the figure was 85.7%; with `C=C(CN1CC=CCC1)[C@@H]1CC[C@]2(C(=O)OC)CC[C@]3(C)[C@H](CC[C@@H]4[C@@]5(C)CC[C@H](OC(C)=O)C(C)(C)[C@@H]5CC[C@]43C)[C@@H]12`, 81.2%; with `CC(C)COC(=O)NC(C)(C)C`, 96.4%.
With `C/C(=N\OC(=O)Nc1ccccc1)c1ccccc1` the figure was 114%; with `CCc1ccc(-c2ccc(NC3CCCCCC3)nn2)cc1S(N)(=O)=O`, 96.6%.
In the case of `COc1cc2nccc(Oc3ccc(NC(=O)C4(C(=O)Nc5ccc(F)cc5)CC4)cc3)c2cc1OC(=O)c1ccc(N)cc1`, the growth was 20.9%.
With `CCCCNCC(O)c1cc(-c2ccc(C(F)(F)F)cc2)nc(-c2ccc(C(F)(F)F)cc2)c1` (stereo not given) the figure was -73% (active); with `CC(C)OC(=O)c1ccc([N+](=O)[O-])cc1`, 103%; with `COc1ccc(NC(=O)c2ccc(C(F)(F)F)nc2Nc2ccc(Cl)cc2C)cc1Cl`, 19.9%.
With `CN(C)CCOc1nc2c3cccnc3cc(-c3cccc(Cl)c3)c2c2ncccc12` the figure was 28.1%.
To `O=C(C=P(c1ccccc1)(c1ccccc1)c1ccccc1)CCl` belongs -74.9% (active); to `CC1=C(C(=O)Nc2ccc(F)cc2)C(c2ccc(Cl)cc2)C2=C(CC(C)(C)CC2=O)N1` (stereo not given), 72.7%.
On to `[O-]/[N+](=C\c1ccccc1)CC1(O)CCCCC1`, for which the growth was 104%.
As for `Cc1cc(C)c2c(NC(=O)Nc3ccc(Cl)c(Cl)c3)n[nH]c2n1`, the growth is 91.6%.
Consider `O=C1Nc2ccccc2/C1=C/c1c[nH]c2ccccc12`, for which the growth is 42.8%.
For `COc1ccc(-c2nn(-c3cccc(Cl)c3)cc2/C=C2\C(=N)N(c3ccccc3)N=C2N)cc1`, the growth is -27.6% (active).
On to `Cc1cc(C)c([O-])c(CN(C)CCN(C)Cc2cc(C)cc(C)c2[O-])c1.O=C([O-])c1cccc(C(=O)[O-])n1.[Ti+4]`, for which the growth was 24.6%.
To `Cc1cc(C)cc(Nc2cc(C)nc3nc(C(F)(F)F)nn23)c1` belongs 12.4%; to `c1ccc(C(Nc2ccccn2)(c2ccccc2)c2ccccc2)cc1`, 63.3%; to `CCN(C)CCCOc1ccc(/C(=C(\C)Cc2cccc(OC)c2)c2ccc(OC(C)=O)cc2)cc1`, 94.9%.
With `Nc1nc(N)c2cc(Sc3ccc(Cl)cc3)ccc2n1`, the growth was 13.5%.
In the case of `COc1ccc2[nH]c(O)c(/C=c3/ccc4c(c3)N=C(c3ccc(F)cc3)N=4)c2c1`, the growth is 20.1%.
As to `COc1ccc(-c2[nH]nc(N)c2-c2cc(OC)c(OC)c(OC)c2)cc1`, the growth was 5.73% (active).
To `CN(C)c1ccc(/C=C(\C#N)c2nc3ccccc3n2C)cc1` belongs 13.7%; to `CCN(CC)Cc1cc(Nc2ccnc3cc(Cl)ccc23)cc(-c2ccc(Cl)cc2)c1O`, 54.8%; to `Cc1cc(C)c2c(n1)sc1c(Nc3ccc(OCc4ccccc4)cc3)ncnc12`, 97.5%.
Consider `COc1ccc2[nH]c(O)c(/C=c3/ccc4c(c3)N=C(c3ccc(C(F)(F)F)cc3)N=4)c2c1`, for which the growth was 55.6%.
To `Clc1ccc2c(c1)-c1ccccc1C1=NCCN12` belongs 29.4%.
To `COc1ccccc1NC(=O)OCC12COCN1COC2` belongs 100%; to `Nc1nc(N)c2c(n1)NC(c1sc(Cl)nc1Cl)CC(c1ccc3c(c1)OCO3)=N2` (stereo not given), 26.5%.
With `O=[N+]([O-])c1cccc(N=C(Nc2cccc([N+](=O)[O-])c2)c2ccccc2)c1` the figure was 80.3%; with `COc1cc2c(cc1I)-c1c(cc(OC)c(OC)c1OC)CC[C@@H]2NC(C)=O`, 8.95% (active); with `C[C@@H](C[C@H](CC1CC1)c1ccccc1)c1ccc2ccccc2c1`, 92.9%.
As to `COc1c(C(=O)/C=C/c2ccc(C)o2)c(O)cc2occc12`, the growth was 74.2%.
Take `Oc1ccc(Cl)cc1-c1cc(-c2ccccc2Cl)[nH]n1`: the growth is 75.9%.
For the molecule `CC(=O)Nc1ccc(Cl)cc1Cl`, the growth is 73.4%.
As to `N#Cc1nc(-c2cccc(Br)c2)cc(-c2ccc(Nc3nc(N4CCCCC4)nc(N4CCCCC4)n3)cc2)c1N`, the growth was -75.5% (active).
